# In paper PMC11062922 (Nature Chemical Biology, 2023):
# Where two headings read alike, the source gives them in different places.
# How the values were obtained:
# Details in all cases: read-out: apparent Kd, n = 1
# TBK1 = test system: TBK1
# TGFBR1 = test system: TGFBR1
# TNK1 = test system: TNK1
# [1] = compound concentrations:100 nM and 1000 nM (sheet 'Lestaurtinib' of Supplementary Table 1),run:Lestaurtinib_02473_R3,Plate:MR010
# [2] = compound concentrations:100 nM and 1000 nM (sheet 'Lestaurtinib' of Supplementary Table 1),run:Lestaurtinib_02487_R2,Plate:MR012
# [3] = compound concentrations:100 nM and 1000 nM (sheet 'Lestaurtinib' of Supplementary Table 1),run:Lestaurtinib_02496_R2,Plate:MR013
# [4] = compound concentrations:100 nM and 1000 nM (sheet 'Lestaurtinib' of Supplementary Table 1),run:Lestaurtinib_02566_R1,Plate:MR014
# [5] = compound concentrations:100 nM and 1000 nM (sheet 'Lestaurtinib' of Supplementary Table 1),run:Lestaurtinib_02566_R2,Plate:MR014
# [6] = compound concentrations:100 nM and 1000 nM (sheet 'Lestaurtinib' of Supplementary Table 1),run:Lestaurtinib_02584_R3,Plate:MR017
# [7] = compound concentrations:100 nM and 1000 nM (sheet 'Lestaurtinib' of Supplementary Table 1),run:Lestaurtinib_02606_R1,Plate:MR019
# [8] = compound concentrations:100 nM and 1000 nM (sheet 'Lestaurtinib' of Supplementary Table 1),run:Lestaurtinib_02741_R3,Plate:MR023
# [9] = compound concentrations:100 nM and 1000 nM (sheet 'Lestaurtinib' of Supplementary Table 1),run:Lestaurtinib_02752_R2,Plate:MR025
# [10] = compound concentrations:100 nM and 1000 nM (sheet 'Lestaurtinib' of Supplementary Table 1),run:Lestaurtinib_02765_R2,Plate:MR026
# [11] = compound concentrations:100 nM and 1000 nM (sheet 'Lestaurtinib' of Supplementary Table 1),run:Lestaurtinib_02766_R1,Plate:MR027
# [12] = compound concentrations:100 nM and 1000 nM (sheet 'Lestaurtinib' of Supplementary Table 1),run:Lestaurtinib_02766_R3,Plate:MR027
# [13] = compound concentrations:100 nM and 1000 nM (sheet 'Lestaurtinib' of Supplementary Table 1),run:Lestaurtinib_02802_R1,Plate:MR029
# [14] = compound concentrations:100 nM and 1000 nM (sheet 'Lestaurtinib' of Supplementary Table 1),run:Lestaurtinib_02339_R2,Plate:MR001
# [15] = compound concentrations:100 nM and 1000 nM (sheet 'Lestaurtinib' of Supplementary Table 1),run:Lestaurtinib_02339_R3,Plate:MR001
# [16] = compound concentrations:100 nM and 1000 nM (sheet 'Lestaurtinib' of Supplementary Table 1),run:Lestaurtinib_02364_R3,Plate:MR002
# [17] = compound concentrations:100 nM and 1000 nM (sheet 'Lestaurtinib' of Supplementary Table 1),run:Lestaurtinib_02367_R2,Plate:MR003
# [18] = compound concentrations:100 nM and 1000 nM (sheet 'Lestaurtinib' of Supplementary Table 1),run:Lestaurtinib_02437_R3,Plate:MR007
# [19] = compound concentrations:100 nM and 1000 nM (sheet 'Lestaurtinib' of Supplementary Table 1),run:Lestaurtinib_02438_R2,Plate:MR008
substance,measurement,setting,value
Lestaurtinib,potency estimated from few doses,"TBK1; compound concentrations:100 nM and 1000 nM (sheet 'Lestaurtinib' of Supplementary Table 1),run:Lestaurtinib_02473_R2,Plate:MR010",1.37 µM
same,potency estimated from few doses,TBK1; [1],0.851 µM
same,potency estimated from few doses,"TBK1; compound concentrations:100 nM and 1000 nM (sheet 'Lestaurtinib' of Supplementary Table 1),run:Lestaurtinib_02482_R1,Plate:MR011",1.35 µM
same,potency estimated from few doses,"TBK1; compound concentrations:100 nM and 1000 nM (sheet 'Lestaurtinib' of Supplementary Table 1),run:Lestaurtinib_02482_R2,Plate:MR011",1.32 µM
same,potency estimated from few doses,"TBK1; compound concentrations:100 nM and 1000 nM (sheet 'Lestaurtinib' of Supplementary Table 1),run:Lestaurtinib_02487_R1,Plate:MR012",0.95 µM
same,potency estimated from few doses,TBK1; [2],1.51 µM
same,potency estimated from few doses,TBK1; [3],1.24 µM
same,potency estimated from few doses,"TBK1; compound concentrations:100 nM and 1000 nM (sheet 'Lestaurtinib' of Supplementary Table 1),run:Lestaurtinib_02496_R3,Plate:MR013",1.35 µM
same,potency estimated from few doses,TBK1; [4],0.854 µM
same,potency estimated from few doses,TBK1; [5],1.41 µM
same,potency estimated from few doses,"TBK1; compound concentrations:100 nM and 1000 nM (sheet 'Lestaurtinib' of Supplementary Table 1),run:Lestaurtinib_02577_R1,Plate:MR016",0.807 µM
same,potency estimated from few doses,TBK1; [6],1.41 µM
same,potency estimated from few doses,"TBK1; compound concentrations:100 nM and 1000 nM (sheet 'Lestaurtinib' of Supplementary Table 1),run:Lestaurtinib_02601_R1,Plate:MR018",1.21 µM
same,potency estimated from few doses,"TBK1; compound concentrations:100 nM and 1000 nM (sheet 'Lestaurtinib' of Supplementary Table 1),run:Lestaurtinib_02601_R2,Plate:MR018",1.76 µM
same,potency estimated from few doses,"TBK1; compound concentrations:100 nM and 1000 nM (sheet 'Lestaurtinib' of Supplementary Table 1),run:Lestaurtinib_02601_R3,Plate:MR018",1.7 µM
same,potency estimated from few doses,TBK1; [7],1.53 µM
same,potency estimated from few doses,"TBK1; compound concentrations:100 nM and 1000 nM (sheet 'Lestaurtinib' of Supplementary Table 1),run:Lestaurtinib_02624_R1,Plate:MR020",1.91 µM
same,potency estimated from few doses,"TBK1; compound concentrations:100 nM and 1000 nM (sheet 'Lestaurtinib' of Supplementary Table 1),run:Lestaurtinib_02624_R2,Plate:MR020",1.4 µM
same,potency estimated from few doses,"TBK1; compound concentrations:100 nM and 1000 nM (sheet 'Lestaurtinib' of Supplementary Table 1),run:Lestaurtinib_02624_R3,Plate:MR020",1.46 µM
same,potency estimated from few doses,TBK1; [8],1.51 µM
same,potency estimated from few doses,"TBK1; compound concentrations:100 nM and 1000 nM (sheet 'Lestaurtinib' of Supplementary Table 1),run:Lestaurtinib_02748_R2,Plate:MR024",1.31 µM
same,potency estimated from few doses,TBK1; [9],0.837 µM
same,potency estimated from few doses,"TBK1; compound concentrations:100 nM and 1000 nM (sheet 'Lestaurtinib' of Supplementary Table 1),run:Lestaurtinib_02752_R3,Plate:MR025",0.961 µM
same,potency estimated from few doses,TBK1; [10],1.3 µM
same,potency estimated from few doses,TBK1; [11],0.972 µM
same,potency estimated from few doses,TBK1; [12],1.3 µM
same,potency estimated from few doses,"TBK1; compound concentrations:100 nM and 1000 nM (sheet 'Lestaurtinib' of Supplementary Table 1),run:Lestaurtinib_02768_R2,Plate:MR028",1.93 µM
same,potency estimated from few doses,"TBK1; compound concentrations:100 nM and 1000 nM (sheet 'Lestaurtinib' of Supplementary Table 1),run:Lestaurtinib_02768_R3,Plate:MR028",1.33 µM
same,potency estimated from few doses,"TBK1; compound concentrations:100 nM and 1000 nM (sheet 'Lestaurtinib' of Supplementary Table 1),run:Lestaurtinib_02795_R1,Plate:MR022",1.8 µM
same,potency estimated from few doses,"TBK1; compound concentrations:100 nM and 1000 nM (sheet 'Lestaurtinib' of Supplementary Table 1),run:Lestaurtinib_02795_R2,Plate:MR022",1.37 µM
same,potency estimated from few doses,"TBK1; compound concentrations:100 nM and 1000 nM (sheet 'Lestaurtinib' of Supplementary Table 1),run:Lestaurtinib_02795_R3,Plate:MR022",1.7 µM
same,potency estimated from few doses,TBK1; [13],0.976 µM
same,potency estimated from few doses,"TBK1; compound concentrations:100 nM and 1000 nM (sheet 'Lestaurtinib' of Supplementary Table 1),run:Lestaurtinib_02802_R2,Plate:MR029",1.3 µM
same,potency estimated from few doses,"TBK1; compound concentrations:100 nM and 1000 nM (sheet 'Lestaurtinib' of Supplementary Table 1),run:Lestaurtinib_03172_R2,Plate:MR031",1.75 µM
same,potency estimated from few doses,"TBK1; compound concentrations:100 nM and 1000 nM (sheet 'Lestaurtinib' of Supplementary Table 1),run:Lestaurtinib_03260_R1,Plate:MR033",1.46 µM
same,potency estimated from few doses,"TBK1; compound concentrations:100 nM and 1000 nM (sheet 'Lestaurtinib' of Supplementary Table 1),run:Lestaurtinib_03260_R2,Plate:MR033",1.58 µM
same,potency estimated from few doses,"TBK1; compound concentrations:100 nM and 1000 nM (sheet 'Lestaurtinib' of Supplementary Table 1),run:Lestaurtinib_03260_R3,Plate:MR033",1.24 µM
same,potency estimated from few doses,TGFBR1; [14],1.53 µM
same,potency estimated from few doses,TGFBR1; [15],1.42 µM
same,potency estimated from few doses,TGFBR1; [16],1.63 µM
same,potency estimated from few doses,TGFBR1; [17],1.9 µM
same,potency estimated from few doses,"TGFBR1; compound concentrations:100 nM and 1000 nM (sheet 'Lestaurtinib' of Supplementary Table 1),run:Lestaurtinib_02367_R3,Plate:MR003",2.07 µM
same,potency estimated from few doses,"TGFBR1; compound concentrations:100 nM and 1000 nM (sheet 'Lestaurtinib' of Supplementary Table 1),run:Lestaurtinib_02381_R1,Plate:MR004",2.08 µM
same,potency estimated from few doses,"TGFBR1; compound concentrations:100 nM and 1000 nM (sheet 'Lestaurtinib' of Supplementary Table 1),run:Lestaurtinib_02407_R1,Plate:MR005",2.02 µM
same,potency estimated from few doses,"TGFBR1; compound concentrations:100 nM and 1000 nM (sheet 'Lestaurtinib' of Supplementary Table 1),run:Lestaurtinib_02422_R1,Plate:MR006",0.964 µM
same,potency estimated from few doses,"TGFBR1; compound concentrations:100 nM and 1000 nM (sheet 'Lestaurtinib' of Supplementary Table 1),run:Lestaurtinib_02437_R2,Plate:MR007",1.79 µM
same,potency estimated from few doses,TGFBR1; [18],0.176 µM
same,potency estimated from few doses,TGFBR1; [19],1.42 µM
same,potency estimated from few doses,"TGFBR1; compound concentrations:100 nM and 1000 nM (sheet 'Lestaurtinib' of Supplementary Table 1),run:Lestaurtinib_02438_R3,Plate:MR008",1.58 µM
same,potency estimated from few doses,"TGFBR1; compound concentrations:100 nM and 1000 nM (sheet 'Lestaurtinib' of Supplementary Table 1),run:Lestaurtinib_02443_R3,Plate:MR009",1.32 µM
same,potency estimated from few doses,TGFBR1; [1],1.75 µM
same,potency estimated from few doses,"TGFBR1; compound concentrations:100 nM and 1000 nM (sheet 'Lestaurtinib' of Supplementary Table 1),run:Lestaurtinib_02482_R3,Plate:MR011",1.76 µM
same,potency estimated from few doses,TGFBR1; [2],1.4 µM
same,potency estimated from few doses,"TGFBR1; compound concentrations:100 nM and 1000 nM (sheet 'Lestaurtinib' of Supplementary Table 1),run:Lestaurtinib_02496_R1,Plate:MR013",1.53 µM
same,potency estimated from few doses,TGFBR1; [3],1.83 µM
same,potency estimated from few doses,TGFBR1; [4],0.827 µM
same,potency estimated from few doses,TGFBR1; [5],1.31 µM
same,potency estimated from few doses,"TGFBR1; compound concentrations:100 nM and 1000 nM (sheet 'Lestaurtinib' of Supplementary Table 1),run:Lestaurtinib_02566_R3,Plate:MR014",1.34 µM
same,potency estimated from few doses,"TGFBR1; compound concentrations:100 nM and 1000 nM (sheet 'Lestaurtinib' of Supplementary Table 1),run:Lestaurtinib_02577_R3,Plate:MR016",1.82 µM
same,potency estimated from few doses,TGFBR1; [6],1.58 µM
same,potency estimated from few doses,TGFBR1; [7],2.21 µM
same,potency estimated from few doses,"TGFBR1; compound concentrations:100 nM and 1000 nM (sheet 'Lestaurtinib' of Supplementary Table 1),run:Lestaurtinib_02606_R2,Plate:MR019",2.08 µM
same,potency estimated from few doses,TGFBR1; [8],1.35 µM
same,potency estimated from few doses,"TGFBR1; compound concentrations:100 nM and 1000 nM (sheet 'Lestaurtinib' of Supplementary Table 1),run:Lestaurtinib_02748_R1,Plate:MR024",1.42 µM
same,potency estimated from few doses,"TGFBR1; compound concentrations:100 nM and 1000 nM (sheet 'Lestaurtinib' of Supplementary Table 1),run:Lestaurtinib_02748_R3,Plate:MR024",1.75 µM
same,potency estimated from few doses,TGFBR1; [9],1.6 µM
same,potency estimated from few doses,TGFBR1; [10],2.02 µM
same,potency estimated from few doses,TGFBR1; [11],1.36 µM
same,potency estimated from few doses,TGFBR1; [12],1.57 µM
same,potency estimated from few doses,TGFBR1; [13],1.54 µM
same,potency estimated from few doses,"TGFBR1; compound concentrations:100 nM and 1000 nM (sheet 'Lestaurtinib' of Supplementary Table 1),run:Lestaurtinib_02896_R3,Plate:MR030",0.95 µM
same,potency estimated from few doses,"TGFBR1; compound concentrations:100 nM and 1000 nM (sheet 'Lestaurtinib' of Supplementary Table 1),run:Lestaurtinib_03172_R1,Plate:MR031",1.54 µM
same,potency estimated from few doses,"TGFBR1; compound concentrations:100 nM and 1000 nM (sheet 'Lestaurtinib' of Supplementary Table 1),run:Lestaurtinib_03172_R3,Plate:MR031",1.58 µM
same,potency estimated from few doses,"TGFBR1; compound concentrations:100 nM and 1000 nM (sheet 'Lestaurtinib' of Supplementary Table 1),run:Lestaurtinib_03252_R1,Plate:MR032",1.33 µM
same,potency estimated from few doses,"TGFBR1; compound concentrations:100 nM and 1000 nM (sheet 'Lestaurtinib' of Supplementary Table 1),run:Lestaurtinib_03252_R2,Plate:MR032",1.59 µM
same,potency estimated from few doses,"TNK1; compound concentrations:100 nM and 1000 nM (sheet 'Lestaurtinib' of Supplementary Table 1),run:Lestaurtinib_02339_R1,Plate:MR001",0.22 µM
same,potency estimated from few doses,TNK1; [14],0.0935 µM
same,potency estimated from few doses,TNK1; [15],0.256 µM
same,potency estimated from few doses,"TNK1; compound concentrations:100 nM and 1000 nM (sheet 'Lestaurtinib' of Supplementary Table 1),run:Lestaurtinib_02364_R2,Plate:MR002",0.213 µM
same,potency estimated from few doses,TNK1; [16],0.19 µM
same,potency estimated from few doses,"TNK1; compound concentrations:100 nM and 1000 nM (sheet 'Lestaurtinib' of Supplementary Table 1),run:Lestaurtinib_02367_R1,Plate:MR003",0.191 µM
same,potency estimated from few doses,TNK1; [17],0.208 µM
same,potency estimated from few doses,"TNK1; compound concentrations:100 nM and 1000 nM (sheet 'Lestaurtinib' of Supplementary Table 1),run:Lestaurtinib_02407_R3,Plate:MR005",0.213 µM
same,potency estimated from few doses,"TNK1; compound concentrations:100 nM and 1000 nM (sheet 'Lestaurtinib' of Supplementary Table 1),run:Lestaurtinib_02422_R3,Plate:MR006",0.075 µM
same,potency estimated from few doses,TNK1; [18],0.0158 µM
same,potency estimated from few doses,TNK1; [19],0.0654 µM
